Test results reported in PubChem BioAssay (Tox21).
Inconclusive results are not listed. Active and inactive are the calls of the source. Calls follow the shape of the dose curve; as a rule, active = well fitted curve in the direction sought with a large enough effect in the repeat runs; inconclusive = weak or mixed curves; inactive = no such curve, though single readings can be large; an effect the other way counts as inactive or inconclusive.

What was measured:
[1] = A CellTox Green Cytotoxicity Assay to monitor cytotoxicity in HEK293 cells - 40 hour (AID 1224871); also: nearly all actives have a fitted effect of over 45% in size
Method in brief: (§1)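 HEK293 cells premixed with CellTox Green dye were seeded at 600 cells/well and left 5 h at 37 C/5% CO2 before pin transfer of 23 nL compound in DMSO. Fluorescence from dye bound to dead-cell DNA was read during 40 h treatment.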

[2] = qHTS RealTime-Glo MT Cell Viability Assay in HEK293 cells - 16 hour (AID 1224872); also: top concentration of the series differs between compounds; nearly all actives have a fitted effect of over 50% in size
Method in brief: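 HEK293 cells seeded with NanoLuc/prosubstrate reagent, rested 5 h at 37 C, then dosed and kept at 37 C up to 40 h. Nonlytic real-time luminescence from viable cells read at 0, 8, 16, 24, 32 and 40 h.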

[3] = qHTS RealTime-Glo MT Cell Viability Assay in HepG2 cells - 8 hour (AID 1224873); also: nearly all actives have a fitted effect of over 55% in size
Method in brief: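 HepG2 cells mixed with RealTime-Glo MT reagents (NanoLuc plus cell-permeant prosubstrate) were seeded at 600 cells/well, incubated 5 h at 37 C/5% CO2, then pinned with compounds in DMSO; nonlytic luminescence tracked viability during 40 h treatment.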

[4] = A CellTox Green Cytotoxicity Assay to monitor cytotoxicity in HEK293 cells - 24 hour (AID 1224875); also: series mostly up to about 77 µM; nearly all actives have a fitted effect of over 45% in size
Method in brief: as §1

[5] = qHTS RealTime-Glo MT Cell Viability Assay in HepG2 cells - 32 hour (AID 1224877); also: nearly all actives have a fitted effect of over 55% in size
Method in brief: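 HepG2 cells (600/well) were dispensed with RealTime-Glo reagents, incubated 5 h at 37 °C, then treated with compounds in DMSO for up to 40 h. Nonlytic NanoLuc luminescence reflecting viable cells was read at each stated time point.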

[6] = A CellTox Green Cytotoxicity Assay to monitor cytotoxicity in HepG2 cells - 40 hour (AID 1224879); also: nearly all actives have a fitted effect of over 40% in size
Method in brief: (§2)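 HepG2 cells were seeded together with the CellTox Green dye at 600 cells/well, left 5 h at 37 C/5% CO2, then given compounds in DMSO. Fluorescence from dye bound to dead-cell DNA was read repeatedly over 40 h of treatment at 37 C.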

[7] = qHTS RealTime-Glo MT Cell Viability Assay in HEK293 cells - 0 hour (AID 1224880); also: top concentration of the series differs between compounds; nearly all actives have a fitted effect of over 45% in size
Method in brief: (§3)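 HEK293 cells mixed with RealTime-Glo reagents (NanoLuc plus cell-permeant prosubstrate) at 600 cells/well, preincubated 5 h at 37 C/5% CO2, then given 23 nL compound in DMSO. Nonlytic luminescence from viable cells was read at 0, 8, 16, 24, 32 and 40 h.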

[8] = A CellTox Green Cytotoxicity Assay to monitor cytotoxicity in HepG2 cells - 16 hour (AID 1224876); also: nearly all actives have a fitted effect of over 45% in size
Method in brief: as §2

[9] = A CellTox Green Cytotoxicity Assay to monitor cytotoxicity in HepG2 cells - 24 hour (AID 1224878); also: nearly all actives have a fitted effect of over 45% in size
Method in brief: as §2

[10] = qHTS RealTime-Glo MT Cell Viability Assay in HEK293 cells - 40 hour (AID 1224874); conditions: RealTime-Glo luminescence; max response: hits give low values; also: nearly all actives have a fitted effect of over 50% in size
Method in brief: as §3
% is scaled to controls: 0 for no effect and ±100 for the full control effect.

FC1(F)C(F)(F)C(F)(F)C2(F)C(F)(F)C(F)(F)C(F)(F)C(F)(F)C2(F)C1(F)F (stereo not given)
inactive: Potency [1] | Potency [2] | Potency [3] | Potency [4] | Potency [5] | Potency [6] | Potency [7]

CO/N=C(/C(=O)N[C@@H]1C(=O)N2C(C(=O)OCOC(=O)C(C)(C)C)=C(C)CS[C@H]12)c1csc(N)n1
inactive: Potency [1] | Potency [2] | Potency [3] | Potency [4] | Potency [5] | Potency [6] | Potency [7]

Cn1cc(S(C)=O)c(=O)c2ccc(F)cc21 (stereo not given)
inactive: Potency [1] | Potency [2] | Potency [3] | Potency [4] | Potency [8] | Potency [5] | Potency [9] | Potency [6] | Potency [7]

COC(=O)C1=C(C)NC(C)=C(C(=O)OC)C1c1ccccc1[N+](=O)[O-]
inactive: Potency [1] | Potency [2] | max response [10] -16.8% | Potency [4] | Potency [8] | Potency [5] | Potency [9] | Potency [6]

CCO/C([O-])=N/c1c[n+](N2CCOCC2)no1
inactive: Potency [1] | Potency [3] | max response [10] 5.08% | Potency [4] | Potency [8] | Potency [5] | Potency [9] | Potency [6] | Potency [7]

CC1=CC(C)C(C=O)CC1 (stereo not given)
inactive: Potency [1] | Potency [3] | max response [10] -0.371% | Potency [4] | Potency [8] | Potency [5] | Potency [9] | Potency [6] | Potency [7]

NCCc1cnc[nH]1
inactive: Potency [1] | Potency [3] | max response [10] -0.307% | Potency [4] | Potency [8] | Potency [5] | Potency [9] | Potency [6] | Potency [7]

CC1(C)CO[C@@H](CC(=O)O)CN1
inactive: Potency [1] | Potency [3] | max response [10] 4.58% | Potency [4] | Potency [8] | Potency [5] | Potency [9] | Potency [6] | Potency [7]

CCSC(=O)N(CC(C)C)CC(C)C
inactive: Potency [1] | Potency [3] | max response [10] 5.8% | Potency [4] | Potency [8] | Potency [5] | Potency [9] | Potency [6] | Potency [7]

CC1(C)C(O)C(C)(C)C1O (stereo not given)
inactive: Potency [1] | Potency [2] | Potency [3] | Potency [4] | Potency [8] | Potency [5] | Potency [6] | Potency [7]

Nc1c2c(nc3ccccc13)CCCC2O (stereo not given)
inactive: Potency [1] | Potency [2] | Potency [3] | Potency [4] | Potency [5] | Potency [9] | Potency [6]

C/C=C(\C)C#N
inactive: Potency [1] | Potency [3] | Potency [4] | Potency [8] | Potency [5] | Potency [9] | Potency [6] | Potency [7]

CCCCCCCCCCCCCCCCC
inactive: Potency [1] | Potency [3] | Potency [4] | Potency [5] | Potency [6] | Potency [7]

O=C(CCCN1CCN(c2ccccn2)CC1)c1ccc(F)cc1
inactive: Potency [1] | Potency [3] | Potency [4] | Potency [8] | Potency [5] | Potency [6] | Potency [7]

N=C(N)c1ccc2cc(OC(=O)c3ccc(N=C(N)N)cc3)ccc2c1
inactive: Potency [1] | Potency [3] | max response [10] 1.38% | Potency [4] | Potency [8] | Potency [5] | Potency [9] | Potency [6] | Potency [7]

ClC(Cl)(Br)Br
inactive: Potency [1] | Potency [3] | Potency [4] | Potency [5] | Potency [9] | Potency [6] | Potency [7]

CC(C)(CC(=O)O)C(=O)O
inactive: Potency [1] | Potency [3] | max response [10] 0.211% | Potency [4] | Potency [8] | Potency [5] | Potency [9] | Potency [7]

CCC(=O)OC(C)c1ccccc1 (stereo not given)
inactive: Potency [1] | Potency [3] | max response [10] -2.17% | Potency [8] | Potency [5] | Potency [6] | Potency [7]

N[C@H](C(=O)O)c1ccc(O)cc1
inactive: Potency [1] | viability change, negative = cytotoxic [3] 0.244% [at 15.8 µM] | max response [10] 2.28% | activity change [4] 0.19% [at 15.8 µM, hits give high values] | cytotoxicity increase [8] -12.1% [at 15.8 µM] | activity change, negative = cytotoxic [5] 3.27% [at 15.8 µM] | cytotoxicity increase [6] -4.58% [at 15.8 µM] | activity change, negative = cytotoxicity [7] -0.65% [at 15.8 µM]

Cc1sccc1Br
inactive: Potency [1] | Potency [3] | Potency [4] | Potency [5] | Potency [9] | Potency [6] | Potency [7]

N=C(N)c1ccccc1
inactive: Potency [1] | Potency [3] | max response [10] -0.53% | Potency [4] | Potency [8] | Potency [5] | Potency [9] | Potency [6] | Potency [7]

OCCOc1ccc(OCCO)cc1
inactive: Potency [1] | Potency [3] | max response [10] 19.3% | Potency [4] | Potency [5] | Potency [9] | Potency [6] | Potency [7]
